Compound activity as filed in PubChem BioAssay.
ClpP mod = qHTS Assay for Activators of ClpP; purified B. subtilis ClpP, FRET peptide cleavage, 20 min; hit rate 1.9% among 340,000; Potency, µM (highest dose often 57.5 µM), inactives show top-dose activity change, negative = active; ATP-dependent Clp protease proteolytic subunit (Bacillus subtilis (strain 168)), P80244; active = well fitted falling curve with a large enough effect; inconclusive = small, poorly fitted or top-dose-only effect; inactive = no such curve, though single readings can be large or run the other way; note: potency is the fitted concentration of half-maximal effect; the source files actives as falling curves though it sought activators and does not explain the sign; nearly all actives have a fitted effect of over 65% in size
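Buffer: 100 mM Tris/HCl pH8, 100 mM KCl, 0.05% low protease BSA, 2.5% glycerol, 0.01% Tween-20. ClpP 10 microg/mL final; 20 min RT; delta FRET normalized to ADEP and DMSO controls.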
uPA generation = cell surface uPA generation inhibition; AID 540303; hit rate 0.31% among 330,000; cell surface uPA generation assay, qHTS; Potency, µM (titrated, usually from 38.3 µM), for inactives: at the top dose activity change, negative = inhibition, hits mostly inhibitors; active = well fitted inhibition curve with a large enough effect; inconclusive = small, poorly fitted or top-dose-only effect; inactive = no such curve, though single readings can be large or run the other way; tested in mouse RAW 264.7 cells; note: potency is the fitted concentration of half-maximal effect; % is set by controls: 0 for no effect and ±100 for the full control effect; nearly all actives have a fitted effect of over 55% in size
TCR act = T cell receptor activation; primary human leukocytes, anti-CD3, IL-2 HTRF, 48 h; Potency, µM (titrated, usually from 9.22 µM), for the others: at the highest dose activation of IL-2 secretion, hits mostly activators; 330,000 tested, under 10 active; AID 504894; note: % of control where 0% means no effect
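IL-2 release read by HTRF sandwich (Eu cryptate donor, d2 acceptor, 665 nm emission) after 48 hr exposure of primary human leukocytes to compound together with anti-CD3 beads in the absence of co-stimulatory signals.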
Sfp inh = blocks B. subtilis Sfp PPTase activity; Potency, µM, without a hit: largest response in the series, negative = inhibition, usual class: inhibitors; AID 1490; Biochemical Sfp PPTase activity, qHTS; hit rate 3.5% among 310,000; Q9F4F7;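 note: the enzyme is Sfp with the accession as filed and its product quenches rhodamine fluorescence; potency is the fitted concentration of half-maximal effect; 0% = enzyme reaction without inhibitor and -100% = no enzyme wells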
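Fluorescence-quenching assay with 15 nM Sfp, 5 uM rhodamine-CoA and 12.5 uM BHQ-2-labelled ybbR peptide in pH 7.6 Hepes/MgCl2 buffer. Enzyme was pre-incubated with compound for 15 min at room temperature. Rate was taken from the 30-min fluorescence change (525/598 nm).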
Numbers without * were called inactive; ? = inconclusive; . = no result shown; ! = a repeat was not active; [ ] = another dose, or the depositor's remark. Sampled rows, rich in hits. Any-hit rate of the full collection: about 4.2%. Unless noted, calls come from the whole dose curve; as a rule, active = well fitted curve in the direction sought with a large enough effect; inconclusive = small, poorly fitted or top-dose-only effect, or another doubt; inactive = no such curve, though single readings can be large; an effect the other way counts as inactive or inconclusive.

SMILES	ClpP mod	uPA generation	TCR act	Sfp inh
O=C(NCCCN1CCOCC1)c1ccc2c(c1)N(Cc1c(F)cccc1Cl)C(=O)CS2	.	-3%	5%	19%
COc1ccc(NC(=O)CSc2nnc3ccc(-c4ccccn4)nn23)cc1	16µM*	4%	-2%	.
O=[N+]([O-])c1cc2c(cc1/C=N/n1c(-c3ccccn3)n[nH]c1=S)OCO2	0%	-2%	-2%[46.1 µM]	22µM*
Cc1ccc(S(=O)(=O)c2n[nH]n3c2nc(=O)c2ccccc23)cc1	16µM*	7%	-2%	10%
CCCCNC(=S)Nc1ccc(Oc2ccccc2)cc1	.	3%	8%	50µM*
O=S(=O)(c1ccccc1)c1nc(-c2ccccc2F)oc1N1CCOCC1	-15%	.	.	.
O=C(CCc1ccccc1)NC(=S)Nc1ccc(S(=O)(=O)N2CCOCC2)cc1	10µM*	-5%	-4%	20%
CCOc1ccccc1Oc1coc2cc(O)ccc2c1=O	32µM*	-2%	-1%	9%
COc1ccc2nc(SCCOC(=O)Nc3ccc(Cl)cc3)nc(C)c2c1	28µM*	0%	-7%[46.1 µM]	17%
COc1ccc(OC)c(NCc2nnc(-c3ccccc3)o2)c1	.	4%	1%	24%
CCCc1cc(=O)oc2cc(C)c3c(-c4ccccc4)coc3c12	20µM*	.	.	.
CCn1nc(C)cc1C(=O)N1CCCC(Nc2ccc(C(C)C)cc2)C1 (stereo not given)	-14%	9%	1%	5%
COc1ccc(/C=N/NC(=O)c2ccc(NC(=O)C3CCCCC3)cc2)cc1O	-9%	-7%	2%	79µM*
CC(=O)c1nnn(-c2nc(C#N)nc(N3CCOCC3)n2)c1C	0%	.	.	.
CO/N=C(/C(=O)NC1C(=O)N2C(C(=O)O)=C(CSc3nc(=O)c(O)nn3C)CSC12)c1csc(N)n1 (stereo not given)	.	.	.	50µM*!
COC(=O)c1ccc(COC(=O)c2ccccn2)cc1	1%	9%	6%	11%
COc1ccc(NC(=O)c2ccc(-c3ccc([N+](=O)[O-])cc3)o2)cc1OC	-1%	-7%	1%[46.1 µM]	1%
COc1ccc(N2CCN(C(=O)c3cnc(N4CCOCC4)c4ccccc34)CC2)cc1	-10%	.	.	.
CCCOC(=O)c1cc(-c2ccc(/C=C3/C(=O)N(C)C(=O)C(C#N)=C3C)o2)ccc1Cl	3%	4%	-6%	.
Cc1ccc(S(=O)(=O)N2CCCCC2)cc1C(=O)NCCC1=CCCCC1	2%	-2%	-4%	.
O=C(Nc1ccccc1)[C@@H]1[C@@H]2C(=O)N(c3ccc(F)cc3)C(=O)[C@@H]2[C@H]2C=CC=NN21	.	-3%	-4%	35µM*
COc1ccc(CN(Cc2ccco2)c2cnc(S(C)(=O)=O)nc2C(=O)Nc2ccc(C)c(Cl)c2)cc1	-9%	.	.	.
COc1ccccc1CNS(=O)(=O)c1c(C)nc2sccn2c1=O	-28%	5%	10%	6%
CN(C)c1ccc(C=NC2CCc3ccccc32)cc1 (stereo not given)	-25%	.	.	.
CCOC(=O)Nc1oc2ccccc2c(=O)c1C	5µM*	-1%	-5%[46.1 µM]	4%
SMILES	ClpP mod	uPA generation	TCR act	Sfp inh
N#CC1=C(N)OC2=C(CCC/C2=C/c2ccoc2)C1c1ccoc1 (stereo not given)	.	.	.	40µM*
COc1cccc(C(=O)Nc2sc3c(c2C#N)CCN(C(C)=O)C3)c1	-3%	0.4µM*	-11%	40µM*
Cc1ccc(CNC(=O)C2(CC(C)C)C=CCN2C(=O)c2ccccc2)o1 (stereo not given)	.	.	.	40µM*
COc1ccccc1/C=C/C(C)=O	1%	-8%	-1%[46.1 µM]	15%
COc1ccc(C(=O)NCc2c(C)nn(Cc3ccccc3)c2C)cc1S(=O)(=O)N1CCOCC1	-3%	10µM*	-3%	.
Cc1ccc(-c2nc3ccccn3c2C=O)cc1	-7%	?	5%	-14%
COc1ccc2c(c1)O/C(=C\c1ccco1)C2=O	.	0%	2%	4.5µM*
CCOC(=O)C(=O)NCc1ccc(/C=C2/N=C(C)C(C(=O)OCC)=C2O)o1	.	5%	1%	22µM*
O=C(NCCc1ccccc1)C1COc2ccccc2O1 (stereo not given)	2%	-11%	1%	4%
COc1cc2c(c(O)c1OC)-c1c(cc(OC)c(OC)c1OC)C[C@@H](C)[C@@H](C)C2	1%	-21%	1%	10%
Cc1cccc(-c2nnc(-c3ccc(N)cc3)o2)c1	28µM*	-6%	-19%	?
O=C(O)Cc1cn(-c2ccccc2)nc1-c1ccccc1	.	-1%	2%	10%
O=C(C=Cc1ccccc1)c1cc(Br)ccc1O	0%	-5%	9%	.
CC1=C(C(=O)OC(C)C)C(c2cccnc2)C2=C(CC(C)(C)CC2=O)N1 (stereo not given)	28µM*	-4%	4%[46.1 µM]	-8%
[O-][N+](=NC1C=Cc2ccccc21)C1C=Cc2ccccc21 (stereo not given)	-1%	.	.	.
COc1ccccc1N1CCN(C(=O)c2cc(=O)c3ccc(C)cc3o2)CC1	0%	4%	2%	-7%
Nc1nc2c(ncn2C2CCCC2)c(=O)[nH]1	.	2%	9%	.
O=C(Nc1cccs1)Nc1c(F)c(F)cc(F)c1F	1%	-9%	0%[46.1 µM]	45µM*
COc1ccccc1N1CCN(C2CCCN(C(=O)c3cc(C4CC4)on3)C2)CC1 (stereo not given)	1%	1%	-2%	13%
Cc1ccsc1CNCC(O)c1ccccc1 (stereo not given)	.	-1%	-3%	-9%
Cc1nn2c3c(cnc2c1-c1ccc(F)cc1)C(=O)CC(c1ccccc1)C3 (stereo not given)	0%	.	.	.
Cn1cc(S(=O)(=O)N2CCCCC2)cc1C(=O)N1CCN(c2ccc(F)cc2)CC1	0%	.	.	.
CCOC(=O)Cn1cc(/C=C/[N+](=O)[O-])c2ccccc21	2%	10µM*	-4%	-26%
CC(=O)Nc1ccc(-c2csc(NNC(=O)c3ccccc3)n2)cc1	-3%	-6%	11%	18µM*
Cc1ccc2cc(CN(c3ccccc3)S(=O)(=O)c3ccccc3)c(=O)[nH]c2c1	.	-2%	-5%	-3%
O=C(Oc1cccccc1=O)c1ccccc1	1%	?	4%	25µM*
